# Screening results as filed in PubChem.
# LASV entry inh: inhibitors of Lassa virus binding or cell entry | Lassa virus pseudotype entry inhibition, cell reporter | Potency, µM (top dose mostly 37.9 µM), for inactives: top-dose activity change, negative = inhibition, usual class: inhibitors | 300,000 compounds, 1.2% hits | AID 540256; calls by dose curve; tested in HEK293 cells; further: potency means the concentration at half of the fitted maximal effect; on the % scale 0 is the no-effect control and ±100 the full control effect; nearly all actives have a fitted effect of over 50% in size
# Shiga toxin inh: Shiga toxin inhibition; Vero cells, Shiga toxin protein synthesis inhibition reporter; inhibition, % at 38.7 µM; 290,000 compounds, 9.2% hits; AID 2315; in the data active means inhibition mostly above about 28%, no sharp cut-off; inactive means mostly below about 43%; further: 0% is about no effect
# Pf growth 48h: inhibits P. falciparum growth in the first generation, 48 h | P. falciparum luciferase growth in erythrocytes, 48 h | Potency, µM (series often up to 28.7 µM), for the others: at the top dose activity change, negative = inhibition, actives largely listed as inhibitors | 310,000 compounds, 5.9% hits; further: potency means the concentration at half of the fitted maximal effect; on the % scale 0 is the no-effect control and ±100 the full control effect
#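 A one-generation exposure of luciferase-tagged malaria parasites in RPMI 1640/Albumax erythrocyte culture, 37 C and 5% CO2. Inhibition is inferred from decreased luminescence after adding detection reagent.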
# Pf growth 96h: inhibits malaria parasite growth, 96 h. P. falciparum luciferase reporter growth, 96 h. Potency, µM (series often up to 28.7 µM), without a hit: at the top dose activity change, negative = inhibition, most hits filed as inhibitors. 320,000 compounds, 6.9% hits; further: potency means the concentration at half of the fitted maximal effect; on the % scale 0 is the no-effect control and ±100 the full control effect
#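 Luminescence readout: decreased luciferase signal marks inhibited growth of reporter-expressing P. falciparum in infected red cells (2% hematocrit, 0.05% parasitemia final), exposed to compound two generations (96 h, 37 C, 5% CO2).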
# CHX counter: counter-screen for Shiga toxin inhibitors: cycloheximide protein synthesis inhibition | 300,000 compounds, 12% hits | cell reporter, cycloheximide protein synthesis inhibition counterscreen | max response, % | AID 2314; in the data active means max response mostly above about 13%, no sharp cut-off; inactive means mostly below about 14%; further: read at 38.3 µM for the half of the compounds with a filed dose; 0% is about no effect
# MARV entry inh: blocks Marburg virus binding to or entry into cells | Marburg virus pseudotyped entry inhibition, cell reporter | Potency, µM (series often up to 37.8 µM), inactives show top-dose activity change, negative = inhibition, most hits filed as inhibitors | 300,000 compounds, 1.8% hits | AID 540276; calls by dose curve; tested in HEK293 cells; further: potency means the concentration at half of the fitted maximal effect; on the % scale 0 is the no-effect control and ±100 the full control effect
# * marks the source's active call; other numbers are inactive results; ? = inconclusive; . = no result shown; [ ] = dose if it differs, or a comment. Hits are enriched below; roughly 19% of the tested compounds scored in any of these assays. Unless noted, the call rests on the fitted dose curve; in most records, active means well fitted inhibition curve with a large enough effect; inconclusive means small, poorly fitted or top-dose-only effect, or another doubt; inactive means no such curve, though single readings can be large or run the other way.
SMILES,LASV entry inh,Shiga toxin inh,Pf growth 48h,Pf growth 96h,CHX counter,MARV entry inh
O=C1CC(NN2CCCCC2)C(=O)N1c1ccccc1 (stereo not given),?,61.4,33.9%,107.2%,12.6*,15.4%[46.1 µM]
COC(=O)CCCC(=O)N(C)CC1CCCN(CCc2ccccc2C)C1 (stereo not given),0.3%[46.1 µM],.,.,.,.,-3.8%[46.1 µM]
Cn1nc(-c2ccccc2)c(-c2nc(-c3cccc(Cl)c3)no2)c1Cl,7.6%,-4.2,.,9.6%,-4.9,23.2%
Cc1nnc2ccc(-c3ccc(NC(=O)Cc4cccs4)cc3)nn12,10.3%,-9.5,37.5%,9.28µM*,2.3,8.3%
COC(=O)[C@H](Cc1ccccc1)NC(=O)c1cc(COc2c(F)cccc2F)on1,.,67.2*,40.6%,11.7µM*,51.8*,.
CCOC(=O)C1CCN(C(=O)c2cn(-c3ccccc3)nc2-c2cccnc2)CC1,.,-6.3,5.3%,-18.0%,-4.0,8.9%
Cc1cc(NC(=O)CCC(=O)N(Cc2ccco2)C(C(=O)NC2CCCC2)c2ccccc2)no1 (stereo not given),-3.2%[46.1 µM],-4.0,?,4.5%,-5.3,?
N#CCNC1CC(=O)N(c2ccccc2)C1=O (stereo not given),.,-3.2,7.7%,13.2%,-1.7,.
CCOC(=O)c1c(S(=O)(=O)N2CCC(C(=O)Nc3ccc(C)c(Cl)c3)CC2)c(C)n(C)c1C,10.8%[46.1 µM],.,.,.,.,.
CCCn1nc(C(=O)NNC(=O)c2cccc(C)c2)c2ccccc2c1=O,0.3%,.,.,.,.,-2.9%
CC(=O)c1ccc(N2CCN(C(=O)CCn3cnc4onc(-c5ccc(F)cc5)c4c3=O)CC2)cc1,-9.9%[46.1 µM],.,.,.,.,.
CSc1nnc(-c2ccccc2)o1,3.5%,47.9,42.3%,10.1%,-3.4,0.7%
CN(C)S(=O)(=O)c1ccc(C(=O)Nc2ccc3ncccc3c2)cc1,-1.2%[46.1 µM],41.2*,4.4%,?,32.4*,?
CC(C)N(c1ccccc1)c1ccc(NC(=O)C2CCCO2)cc1 (stereo not given),?,5.4,.,?,-1.1,?
Cc1cc(OC(=O)c2ccco2)c2c3c(c(=O)oc2c1)CCCC3,?,-4.6,.,3.7µM*,-3.5,11.2µM*
CCn1ccnc1CN1CCCC(C(=O)c2cccc(C(F)(F)F)c2)C1 (stereo not given),2.6%[46.1 µM],-9.7,9.28µM*,13.0%,-2.2,?
O=C(NCCNS(=O)(=O)c1ccccc1)N1CCOCC1,17.7%,-24.2,12.7%,2.9%,-2.2,11.6%
COc1ccc(-n2c(SC3CCOC3=O)nc3ccccc3c2=O)cc1OC (stereo not given),12.6%,-2.5,-1.7%,62.5%,38.3*,5.1%
COc1ccc(F)cc1C(=O)C1CCCN(C(=O)c2ccc(C(C)=O)s2)C1 (stereo not given),.,2.5,-6.1%,0.8%,-2.0,.
CC[N+](C)(CC)CCC(c1ccccc1)C1CCCCC1 (stereo not given),?,-5.5,6.57µM*,?,-1.0,-3.9%[46.1 µM]
CCC(C)Sc1ccc(-c2nc3ccc(C)cn3c2NCc2ccccc2)cc1OC (stereo not given),.,.,3.7µM*,4.65µM*,.,.
CCN(CC)CCN1C(=O)C(O)=C(C(=O)c2cccs2)C1c1ccccn1 (stereo not given),-30.9%[14.3 µM],20.5,.,0.0%,20.0*,14.4%
CC(C)c1ccc(NC(=O)/C(C#N)=C/c2ccncc2)cc1,.,17.6*,29.4%,?,25.7*,.
O=C(Cc1ccc(-n2cccc2)cc1)N1CCN(c2ccccc2F)CC1,-3.0%,0.9,19.5%,11.7µM*,-1.4,-19.3%
COc1cc(NS(=O)(=O)c2ccc(N)cc2)nc(OC)n1,0.7%,6.2,-7.3%,0.1%,-3.3,-3.0%
CCn1c(SCC(=O)Nc2sc(C)c(C)c2C#N)nnc1C(C)C,-15.8%,-11.3,-0.4%,.,-3.2,-19.6%[46.1 µM]
Cc1ccc2c(c1)C1CN(C)CCC1N2C(=O)c1ccc(Cl)c(S(=O)(=O)N2CCOCC2)c1 (stereo not given),.,-9.1,?,?,-1.3,.
O=C(COC(=O)c1ccc([N+](=O)[O-])s1)Nc1cccc(S(=O)(=O)NC2=NCCCCC2)c1,.,-1.9,-9.0%,13.2%,-2.0,.
CCCOc1ccccc1/C=C(\C#N)C(=O)Nc1cccnc1,2.7%[46.1 µM],78.3*,34.6%,63.0%,34.3*,?
COc1ccc(N=Nc2ccc3ccccc3c2)c(O)c1,.,.,145.7%,102.9%,50.0*,.
